14 compounds from PubChem BioAssay (NCATS) can be followed below.

One assay concerns CRL-7250. Nature of the assay: Cytotoxic Profiling of Annotated Libraries Using Quantitative High-Throughput Screening (AID 1296008). Further: potency means the concentration at half of the fitted maximal effect. On max response: on the % scale 0 is the no-effect control and ±100 the full control effect. The following applies: Five cell lines viability, CellTiter-Glo ATP luminescence, 48-72 h; max response: stronger effect = lower value. A digest of the protocol:
(§1)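 Compounds were pin-transferred onto cells and incubated 48 or 72 hr at 37 degree Celsius, 95% humidity. CellTiter-Glo was added, plates sat 10 min at room temperature, then ATP-coupled luminescence was imaged as the viability read-out.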
For orientation: In ATP-based viability assays light output follows the ATP content of the culture.

Another assay has as its system HEK293. The description is as above. The following applies: Five cell lines viability, CellTiter-Glo ATP luminescence, 48-72 h; max response: stronger effect = lower value. In outline:
as §1

In assay [1] the test system is HaCat. The description is as above. The following applies: Five cell lines viability, CellTiter-Glo ATP luminescence, 48-72 h; max response: stronger effect = lower value. In outline:
as §1

The next assay has as its system KB-3-1. The description is as above. As to conditions: Five cell lines viability, CellTiter-Glo ATP luminescence, 48-72 h; max response: stronger effect = lower value. A digest of the protocol:
as §1

For the next assay, the system named is NIH3T3. The assay is described as above. The following applies: Five cell lines viability, CellTiter-Glo ATP luminescence, 48-72 h; max response: stronger effect = lower value. A digest of the protocol:
as §1

The test system of assay [2] is HACAT. Nature of the assay: qHTS assay to identify novel small-molecules to repurpose for Merkel cell carcinoma treatment (AID 1296009). As to conditions: MCC and control cell lines, CellTiter-Glo viability, 72 h; at 44.8 µM (top of the series) unless noted. In outline: (§2)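 Viability readout: ATP luminescence (CellTiter-Glo) after 72 hr drug exposure at 37 degree celsius. Dose-response format was 8 points for NPC and 11 points for MIPE; data normalized to in-plate controls.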
For orientation: Quantitative high-throughput screening tests each substance at several concentrations.

For another assay, the system named is HEK293T. The assay is described as above. The following applies: MCC and control cell lines, CellTiter-Glo viability, 72 h; series mostly up to 44.8 µM. A digest of the protocol:
as §2

The structures appear in SMILES notation. Records with an inconclusive call do not appear. Values without a mark were called inactive. Active and inactive are the calls of the source. The call rests on the fitted dose curve; in most records, active means well fitted inhibition curve with a large enough effect; inconclusive means small, poorly fitted or top-dose-only effect; inactive means flat fitted curve, though single readings scatter.
Further: nearly all actives have a fitted effect of over 60% in size.

For `CCC/C=C/C(=O)O[C@H]1CC(C)(C)CC2[C@]13[C@H](O)O[C@@]21CCC2[C@@]4(C)CC[C@H](O[C@@H]5O[C@H](C(=O)O)[C@@H](O)[C@H](O[C@@H]6O[C@H](CO)[C@H](O)[C@H](O)[C@H]6O[C@@H]6O[C@@H](C)[C@H](O)[C@@H](O)[C@H]6O[C@@H]6OC[C@](O)(CO)[C@H]6O)[C@H]5O[C@@H]5O[C@H](CO)[C@H](O)[C@H](O)[C@H]5O)C(C)(C)C4CC[C@@]2(C)[C@]1(C)C[C@H]3OC(C)=O` (stereo partly drawn), the results for the max response in the assay with CRL-7250, with KB-3-1 and in the assay on NIH3T3 were -6.81%, 6.11% and 0.954%, respectively. Further, the result in the assay with HEK293 and in the assay on HaCat [1] was inactive. For the same compound, the outcome with HACAT [2] and in the assay on HEK293T was “inactive [at 9.27 µM]” each time.
Regarding `C[C@@H]1CC[C@]2(C(=O)O[C@@H]3O[C@H](CO)[C@@H](O)[C@H](O)[C@H]3O)CC[C@]3(C)C(=CCC4[C@@]5(C)C[C@@H](O)[C@H](O)C(C)(C)C5CC[C@]43C)C2[C@]1(C)O` (stereo partly drawn), the compound was called inactive with CRL-7250, in the assay with HEK293, with HaCat [1] and with NIH3T3. Moreover, the max response in the assay on KB-3-1 was 0.448%. The outcome in the assay with HACAT [2] was “inactive [at 17.4 µM]”. Besides, in the assay on HEK293T, the Potency entry is “inactive”.
Take `COc1cc(/C=C/c2cc(O)cc(O[C@@H]3O[C@H](CO)[C@@H](O)[C@H](O)[C@H]3O)c2)ccc1O`: the results for the max response in the assay on CRL-7250 and in the assay on KB-3-1 were 2.61% and 4.08%, respectively. In addition, the result in the assay on HEK293, with HaCat [1] and in the assay on NIH3T3 was inactive. Besides, the outcome with HACAT [2] was “inactive [at 17.4 µM]”. The Potency result with HEK293T was “inactive”.
As to `C=CC(C)(CC/C=C(\C)CC/C=C(\C)CC(O)/C=C(\C)C(=O)O)O[C@@H]1O[C@H](CO)[C@@H](O)[C@H](O)[C@H]1O[C@@H]1O[C@H](CO)[C@@H](O)[C@H](O)[C@H]1O` (stereo partly drawn), the compound was classed as inactive in the assay with CRL-7250, in the assay with HEK293, in the assay with HaCat [1] and in the assay with NIH3T3. Further, in the assay on KB-3-1, the max response was 5.27%. In the assay with HACAT [2], the outcome was “inactive [at 17.4 µM]”. Besides, the Potency result with HEK293T is “inactive”.
For the compound `CC(C)C1(O[C@@H]2O[C@H](CO)[C@@H](O)[C@H](O)[C@H]2O)CC=C(CO)CC1` (stereo partly drawn), the result in the assay on CRL-7250, with HEK293, in the assay with HaCat [1] and with HACAT [2] was inactive. The max response is -0.585% with KB-3-1 and 0.631% in the assay on NIH3T3. Also, the Potency entry in the assay on HEK293T was “inactive”.
On to `CNC(=O)Nc1ccc(OC)c(NC(=O)NC(=O)c2cc(F)c(F)cc2Cl)c1`, for which the max response is -5.98% in the assay on CRL-7250 and 0.332% in the assay with KB-3-1. Besides, the compound was classed as inactive in the assay with HEK293, in the assay on HaCat [1], in the assay on NIH3T3 and with HACAT [2]. Further, the Potency entry in the assay on HEK293T was “inactive”.
Consider `CN[C@@H]1[C@@H](O)[C@@H](O[C@@H]2[C@@H](O)[C@H](O[C@H]3O[C@H](CN)[C@@H](O)[C@H](O)[C@H]3O)[C@@H](N)C[C@H]2NC(=O)[C@@H](O)CN)OC[C@]1(C)O`, for which the values for the max response in the assay with CRL-7250 and in the assay on KB-3-1 were -2.08% and -2.9%, respectively. Moreover, the outcome in the assay on HEK293, with HaCat [1], with NIH3T3 and with HACAT [2] was inactive. In the assay on HEK293T, the Potency entry was “inactive”.
On to `Oc1ccc([C@H]2COc3cc(O)ccc3C2)cc1`, for which the result with CRL-7250, in the assay on HEK293, in the assay with HaCat [1] and in the assay on HACAT [2] was inactive. Further, the max response in the assay with KB-3-1 was 0.946%; in the assay with NIH3T3, 3.41%. Also, in the assay with HEK293T, the Potency entry is “inactive”.
Turning to `COc1cc(C2Oc3c(OC)cc(/C=C/C(=O)OC[C@H]4O[C@@H](OC(C)(C)C(=O)O)[C@H](O)[C@@H](O)[C@@H]4O)cc3C2CO)ccc1O` (stereo partly drawn), the call with CRL-7250, in the assay on HEK293 and in the assay with HaCat [1] was inactive. The max response is 0.492% in the assay on KB-3-1 and 1.11% in the assay on NIH3T3. Also, the outcome in the assay on HACAT [2] is “inactive [at 17.4 µM]”. Besides, the Potency result with HEK293T was “inactive”.
On to `C[C@@H]1CC[C@]2(C(=O)O)CC[C@]3(C)C(=CCC4[C@]5(C)C(CC[C@]43C)C(C)(C)[C@@H](O)[C@H](O)[C@@H]5O)C2[C@]1(C)O` (stereo partly drawn), for which the max response is -2.7% in the assay on CRL-7250 and -3.49% in the assay on NIH3T3. Moreover, the result with HEK293, in the assay with HaCat [1] and in the assay on KB-3-1 was inactive. The outcome in the assay with HACAT [2] is “inactive [at 17.4 µM]”. The Potency result in the assay on HEK293T was “inactive”.
With `O=C(c1ccccn1)c1cnn2c(-c3ccncc3)ccnc12`, the max response is 3% with CRL-7250, -2.39% in the assay on KB-3-1 and 1.02% with NIH3T3. Moreover, the result in the assay on HEK293, with HaCat [1] and in the assay with HACAT [2] was inactive. Besides, the Potency entry in the assay with HEK293T was “inactive”.
For `CC(C)c1nc(N(C)S(C)(=O)=O)nc(-c2ccc(F)cc2)c1/C=C/[C@@H](O)C[C@@H](O)CC(=O)O`, in the assay on CRL-7250, the Potency was 16.4 µM (active). The outcome in the assay with HEK293, in the assay on HaCat [1], in the assay on KB-3-1 and with HACAT [2] was inactive. For the same compound, the max response with NIH3T3 is 0.504%. Moreover, the Potency result in the assay with HEK293T was “inactive”.
For `CC1(C(=O)O)CCCC2(C)C1CCC13CC(CCC21)C1(CO)OC31` (stereo not drawn), the max response was -3.21% with CRL-7250 and 2.68% in the assay on KB-3-1. Also, the compound was classed as inactive in the assay on HEK293, with HaCat [1], in the assay with NIH3T3 and in the assay on HACAT [2]. Besides, the Potency entry in the assay on HEK293T was “inactive”.
As to `C=C1CCC2C(C)(C)C(O)CCC2(C)C1CCC(C)CCOC(=O)CCC(=O)O` (stereo not drawn), the max response with CRL-7250 was -7.27%; with KB-3-1, 1.36%; in the assay with NIH3T3, -1.95%. In addition, the outcome with HEK293 and in the assay on HaCat [1] was inactive. In addition, the outcome in the assay with HACAT [2] is “inactive [at 17.4 µM]”. In addition, in the assay on HEK293T, the Potency entry is “inactive”.
